Screening data from PubChem.
ATXN2 expr inh: ATXN2 expression inhibition; HEK-293 ATXN2-luciferase reporter, luminescence, 24 h; Potency, µM (top dose mostly 57 µM), most hits filed as inhibitors; AID 1745845; 0.72% of 360,000 active; also: nearly all actives have a fitted effect of over 55% in size
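ATXN2-luciferase reporter cells (luciferase flanked by upstream and downstream ATXN2 gene portions) were treated 24 h at 37 °C with compounds at up to 57 uM. SteadyGlo luminescence gave expression; GF-AFC fluorescence gave viability.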
PINK1 modulator: PINK1 expression modulation. PINK1 immunofluorescence, high-content cytometry, 24 h. Potency, µM (top dose mostly 76.6 µM), actives largely listed as activators. 0.2% of 410,000 active. AID 624263; active = well fitted activation curve with a large enough effect; inconclusive = small, poorly fitted or top-dose-only effect; cell line not stated here; also: nearly all actives have a fitted effect of over 65% in size
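A stable cell line was treated with compounds at 5 concentrations for 24 hours, with CCCP as control. PINK1 levels and mitochondrial localization were measured by immunofluorescence with mitochondrial, cell and nuclear markers after fixation, read by laser-scanning cytometry.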
IL1B secr inh: inflammasome signaling inhibition, IL-1 beta readout; THP-1 LPS/ATP IL-1B secretion, AlphaLISA, 16 h; stronger effect = lower value; activity change, % at 57.5 µM; 4.7% of 360,000 active; AID 743279; in the data active = activity change below about -50%; inconclusive = mostly about -30% to -49%
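THP-1 cells pretreated 1 hr with compounds (up to 57.5 uM final), then stimulated with LPS (250 ng/mL final) plus ATP (1.25 mM final); secreted IL-1B measured by AlphaLISA after 16 hr, decreased signal indicating inhibition.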
SW480 rerep: inducers of DNA re-replication in SW480 colon cancer cells. SW480 DNA re-replication, Hoechst DNA content imaging, 48 h. Potency, µM (highest dose often 46.1 µM), actives largely listed as activators. 1.8% of 340,000 active; also: nearly all actives have a fitted effect of over 55% in size
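Readout is total intensity of Hoechst-stained nuclei, excited at 405 nm and collected at 500-530 nm. Compound treatment lasted 48 hr at 37 C in 5% CO2 before staining.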
MCF10A rereplic: inducers of DNA re-replication in MCF 10A breast cells; 2.9% of 350,000 active; MCF 10A DNA re-replication, Hoechst nuclear intensity, 48 h; Potency, µM (series often up to 46.1 µM), most hits filed as activators; also: nearly all actives have a fitted effect of over 50% in size
ATXN viability: reduces viability in counter-screen for ATXN expression inhibitors; 0.49% of 400,000 active; S2 cells (HEK-293 line with an ATXN2-luciferase reporter) viability, CellTiter-Fluor protease fluorescence, 24 h; AID 651635; Potency, µM (highest dose often 56.7 µM), most hits filed as cytotoxic; also: nearly all actives have a fitted effect of over 40% in size
Large screens that a line does not name were inactive. Compounds with a hit are over-represented: about 7.1% of the library has one in this group of screens. Unless noted, calls follow the shape of the dose curve; as a rule, active = well fitted curve in the direction sought with a large enough effect; inconclusive = small, poorly fitted or top-dose-only effect, or another doubt; inactive = no such curve, though single readings can be large; an effect the other way counts as inactive or inconclusive.

Fc1ccc(/C=C2\CCCC3=C2Nc2ncnn2C3c2ccc(F)cc2)cc1 (configuration not stated)	ATXN2 expr inh 25.1µM, IL1B secr inh -122.4, SW480 rerep 23.1µM, MCF10A rereplic 5.8µM, ATXN viability 17.8µM
CCCS(=O)(=O)NCc1c(C)ncc2c1CCN(C(=O)c1c(F)ccc(F)c1F)C2	ATXN viability inconclusive (no result: ATXN2 expr inh, IL1B secr inh, SW480 rerep, MCF10A rereplic)
COc1ccc(-c2nn3c(-c4ccccn4)nnc3s2)cc1OC	PINK1 modulator inconclusive, IL1B secr inh -51
COc1ccccc1CNC(=O)Cn1c(-c2ccc(F)cc2)cc(C(C)=O)c1C	none (no result: ATXN2 expr inh, IL1B secr inh, SW480 rerep, MCF10A rereplic, ATXN viability)
Cc1cccc(OCC(=O)Nc2cc(S(=O)(=O)N3CCCCC3)ccc2N2CCN(C)CC2)c1	ATXN viability inconclusive (no result: ATXN2 expr inh)
CCOC(=O)N1CCN(C(=O)CSCc2ccc(C)cc2)CC1	SW480 rerep 0.18µM
CC(=O)Oc1c(-c2ccco2)oc2ccccc2c1=O	IL1B secr inh -82, SW480 rerep 16µM, MCF10A rereplic inconclusive (no result: ATXN viability)
COc1ccc(OC)c2c1C(=O)c1ccccc1C2=O	none
CCN1CCN(c2nc(-c3cccs3)nc3ccccc23)CC1	IL1B secr inh inconclusive
CCOc1ccc(Sc2cc(C(=O)NC(C)c3ccccc3)c3ccccc3n2)cc1 (configuration not stated)	none (no result: ATXN2 expr inh, IL1B secr inh, SW480 rerep, MCF10A rereplic, ATXN viability)
COc1ccc(NC(=O)c2ccccc2Oc2ccccc2)c(OC)c1	MCF10A rereplic 26µM
Cc1ccc(S(=O)(=O)C(CNC(=O)c2ccccc2F)c2cccs2)cc1 (configuration not stated)	none (no result: IL1B secr inh, SW480 rerep, MCF10A rereplic)
O=C(NCC(=O)N1CCCCCC1)c1ccc(OC(F)F)cc1	none
Brc1ccc(CN2CCN(c3ccccn3)CC2)s1	IL1B secr inh -83
Cc1cc(C)n(CCCN2CCC(C(=O)Nc3cccc(-c4cccc(F)c4)c3)CC2)n1	ATXN2 expr inh inconclusive, IL1B secr inh -65, SW480 rerep inconclusive, MCF10A rereplic inconclusive, ATXN viability inconclusive
CCOc1ccc(CC(=O)Nc2c(C(=O)c3ccc(F)cc3)oc3ccc(Cl)cc23)cc1OCC	none (no result: IL1B secr inh, SW480 rerep, MCF10A rereplic)
COc1ccc2c(c1)c(C(=O)N/N=C/c1ccc(Br)cc1)c(C)n2C	ATXN2 expr inh inconclusive, SW480 rerep 10µM, MCF10A rereplic 13µM, ATXN viability inconclusive
CCC(NC(=O)C1(C)CC1(Br)Br)c1ccc(C)cc1 (configuration not stated)	none
Cc1ccc(CCNC(=O)c2cc3n(n2)CCCN(Cc2ccc(C)cc2)C3=O)cc1	none (no result: IL1B secr inh, SW480 rerep, MCF10A rereplic)
O=C(Nc1cccc([N+](=O)[O-])c1)c1ccc([N+](=O)[O-])o1	IL1B secr inh -103, ATXN viability inconclusive (no result: ATXN2 expr inh, SW480 rerep, MCF10A rereplic)
O=C(N/N=C/c1cc([N+](=O)[O-])ccc1O)Nc1ccccc1	SW480 rerep inconclusive, MCF10A rereplic inconclusive
CCOC(=O)CCCCC(=O)c1[nH]c(=O)[nH]c1CSCCO	IL1B secr inh -84 (no result: PINK1 modulator)
OCCN1CCN(c2nc(NCc3ccco3)c3ccccc3n2)CC1	SW480 rerep inconclusive, MCF10A rereplic inconclusive
CN1/C(=C\C=O)C(C)(C)c2ccccc21	none
Nc1ccc(O)c2c1C(=O)c1ccccc1C2=O	IL1B secr inh -57, ATXN viability 20µM
COc1ccc(OC)c(CCNC(=O)c2ccc3c(c2)N(Cc2ccc(F)cc2)CCS3)c1	MCF10A rereplic 13µM
CC(NC(=S)Nc1ccc(OC(F)F)c(Cl)c1)C(C)(C)C (configuration not stated)	PINK1 modulator inconclusive, IL1B secr inh -96
Cc1ccc(S(=O)(=O)N2CCN(c3nc(-c4ncccn4)nc4ccccc34)CC2)cc1	none (no result: ATXN2 expr inh, IL1B secr inh, SW480 rerep, MCF10A rereplic, ATXN viability)
S=C(NCCN1CCOCC1)N1CCN(c2cccc(Cl)c2)CC1	IL1B secr inh -92
Cc1cc(-n2c(C)cc(C(=O)COc3cc(F)ccc3[N+](=O)[O-])c2C)no1	SW480 rerep 13µM, MCF10A rereplic inconclusive (no result: ATXN2 expr inh)
O=C(NCC1(c2ccccc2)CCCC1)C(=O)Nc1cccc(Br)c1	none (no result: ATXN2 expr inh, IL1B secr inh, SW480 rerep, MCF10A rereplic, ATXN viability)
C=C1C=C(C(F)F)n2ncc(C(=O)N3CCN(c4ccccn4)CC3)c2N1	none (no result: ATXN2 expr inh, IL1B secr inh, SW480 rerep, MCF10A rereplic, ATXN viability)
COc1cccc(/C=N/Nc2ncnc(N)c2[N+](=O)[O-])c1OC	ATXN2 expr inh 8.9µM
COc1ccc(C(=O)c2ccccc2)c(O)c1	none
COC(=O)CN(C#N)c1nc(NCc2ccccc2)nc(OC)n1	IL1B secr inh -66.7, ATXN viability inconclusive (no result: ATXN2 expr inh)
COc1ccc(N2CCN(C(=O)c3cc(NC(C)=O)c4c(c3)ncn4CCc3ccccn3)CC2)cc1	none (no result: ATXN2 expr inh, IL1B secr inh, SW480 rerep, MCF10A rereplic)
Cc1cccc(CN2C(=O)c3ccccc3S(=O)(=O)c3ccc(C(=O)NCCC4=CCCCC4)cc32)c1	none (no result: IL1B secr inh, SW480 rerep, MCF10A rereplic)
O=C(O)COc1cccc(/C=C2/SC(=S)N(Cc3ccccc3)C2=O)c1	MCF10A rereplic inconclusive
C#CCOc1ccc(/C=C2\SC(=S)N(Cc3cccnc3)C2=O)cc1	SW480 rerep 14.6µM, MCF10A rereplic 20.6µM, ATXN viability inconclusive
O=C(N/N=C/c1ccc(-c2ccccc2Cl)o1)c1ccccc1	SW480 rerep inconclusive, MCF10A rereplic 29µM
CCCCN(C)C(=O)Cn1c(SCC(=O)Nc2ccc(C)c(C)c2)nc2ccccc21	ATXN viability inconclusive (no result: IL1B secr inh, SW480 rerep, MCF10A rereplic)
CCN1CCN(Cc2ccc(NC(=O)c3cc(NC(=O)c4cnn(-c5ccccc5)c4N)cc(OC)c3)cc2C(F)(F)F)CC1	ATXN2 expr inh inconclusive, MCF10A rereplic 14.6µM, ATXN viability 25.1µM
O=C(CSc1nnc(-c2ccc3c(c2)OCO3)o1)Nc1ncc(Cl)cc1Cl	SW480 rerep inconclusive, MCF10A rereplic 13µM, ATXN viability inconclusive (no result: ATXN2 expr inh)
O=C(N/N=C/c1cccc(F)c1)c1c(O)c2ccccc2[nH]c1=O	PINK1 modulator 2.8µM
CCN(CC)C(=O)CSc1ncnc2sccc12	none
COc1ccc(N2CCN(C(=O)CCc3c(C)nc4c(-c5ccccc5)c(C)nn4c3C)CC2)cc1	ATXN viability inconclusive (no result: IL1B secr inh, SW480 rerep, MCF10A rereplic)
O=C(c1cccc(N2CCNC2=O)c1)N1CCCC(Nc2cccc(F)c2)C1 (configuration not stated)	MCF10A rereplic inconclusive
O=C(O)/C=C/C(=O)Nc1ccccc1-c1ccccc1NC(=O)/C=C/C(=O)O	none
COc1ccc2cc3cc(C(=O)NCCCN4CCC(C)CC4)oc3nc2c1	IL1B secr inh -83.1, SW480 rerep inconclusive
S=C(NCC1CCCCC1)Nc1ccc(Oc2ccccc2)cc1	ATXN2 expr inh inconclusive, PINK1 modulator inconclusive, IL1B secr inh -77, MCF10A rereplic 18µM, ATXN viability inconclusive
